SMILES strings stand for the structures. About 83,000 compounds went through this panel and 20% of them were active in at least one assay; those are over-represented in the sample as a whole.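 Growth was measured after 48 h exposure to one concentration of compound in 96-well plates. Values under 10 count as active.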 Values without a mark were called inactive. Calls of active or inactive are those of the source.

The assay has as its system HL-60(TB) leukemia. The experiment in a line: NCI-60 one-dose screen, 48 h (100 = growth as untreated, 0 = no growth, -100 = all killed). To be noted: 10 µM unless noted.
For `CNC(=O)c1cc(Oc2ccc3c(c2)sc2nc(-c4ccc(N(C)C)cc4)cn23)ccn1`, the growth was 5.28% (active).
As for `CN1CCN(c2ccc(Nc3nc(NCCCNS(=O)(=O)c4cccc5ccccc45)c4sccc4n3)cc2)CC1`, the figure is -45.2% (active).
As for `CNC(=O)c1cc(Oc2ccc3nc(NC(=O)c4ccc(N5CCOCC5)c(C(F)(F)F)c4)sc3c2)ccn1`, the figure is 94.2%.

The values are drawn from PubChem BioAssay (NCI).
